Test results reported in PubChem BioAssay AID485313 (National Center for Advancing Translational Sciences (NCATS), 2010).
Out of some 320,000 compounds screened, about 7,600 (2.4%) were called active. Roughly 3% stayed inconclusive and do not appear here. The sample holds actives, similar compounds and a random draw of the others, so the mix is not that of the screen. Calls come from the whole dose curve; as a rule, active = well fitted activation curve with a large enough effect; inconclusive = small, poorly fitted or top-dose-only effect; inactive = no such curve, though single readings can be large or run the other way.

Test: qHTS Assay for NPC1 Promoter Activators; note: nearly all actives have a fitted effect of over 60% in size;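 for activation: reporter is driven by a mutant NPC1 promoter; % of control where 0% means no effect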
Settings: Huh7 NPC1 promoter luciferase reporter, 24 h; series mostly up to 9.22 µM; activation: at the top concentration
Method in brief: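 Compounds in DMSO were transferred onto Huh7 NPC1-luciferase reporter cells pre-incubated 2 h; after 24 h at 37 °C, Amplite reagent was dispensed and luminescence recorded 10 min later.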
Potency is the fitted concentration of half-maximal effect.

activation, inactive:
CC(=O)NCCC(=O)Nc1cc(S(=O)(=O)N2CCCCC2)ccc1Oc1cccc(C)c1 -0.163%
CC(C(=O)Nc1ccc(S(=O)(=O)N2CCCC2)cc1)N(C)Cc1ccc(F)cc1 (stereo unspecified) -1.43%
COc1ccc(-c2nnc3ccc(SCc4ccccc4)nn23)cc1 2.4%
COc1ccc(-c2c(-c3cc(OC)cc(OC)c3)n(C)c3ccc(-c4ccn[nH]4)cc23)cc1 -5.11%
COCC1CCCN(Cc2nc(-c3ccc4c(c3)OCO4)no2)C1 (stereo unspecified) 12.7%
Nc1cccc(CCc2nc3ccccc3[nH]2)c1 3.82%
CC(Oc1ccc(Br)cc1)C(=O)NC1CCCCCC1 (stereo unspecified) 17.9%
CCCC(NC(=O)c1ccco1)c1nc2ccccc2[nH]1 (stereo unspecified) -1.32%
CCCc1nnc(NC(=O)c2cc(OC)cc(OC)c2)s1 -11.7%
CCNC(=O)N1CCN(S(=O)(=O)c2ccc3c(c2)OCCCO3)CC1 5.22%
CCn1c(SCC(=O)Nc2ccc3c(c2)OCCO3)nnc1C(C)C 3.74%
CN(C)/C=C(\C#N)C(=O)c1cccnc1Oc1ccc(F)cc1F -8.2%
CCOC(=O)Cc1csc(SCC(=O)Nc2ccc(C)cc2F)n1 -5.48%
Cc1onc(-c2ccccc2)c1C(=O)N1CCN(S(=O)(=O)c2ccccc2C(F)(F)F)CC1 -1.13%
O=C(COC(=O)c1ccc2c(c1)OCCO2)NCc1ccccc1 3.85%
COc1cccc(CC(=O)Nc2ccc(-c3csc(C)n3)cc2)c1 1.47%
O=C(CNC(=O)c1ccccc1Br)NNC(=O)c1cccs1 -6.99%
COc1ccc(OC)c(S(=O)(=O)Nc2c(C)nn(C)c2C)c1 -2.56%
CSCC[C@H](NC(=O)OC(C)(C)C)C(=O)N/N=C/c1cc2ccc(C)cc2nc1Cl -1.66%
CCc1cccc(C)c1N1C(=O)CN(Cc2ccccc2)C1=S 0.289%
Cc1ccc(S(=O)(=O)N(C)C)cc1NC(=O)CN1c2cccc3cccc(c23)S1(=O)=O -0.458%
Cc1ccc(Oc2cnn(-c3ccccc3)c(=O)c2Br)cc1 -1.01%
CNc1nc(SC)nc(N(C#N)CC(=O)OC)n1 -10.5%
Cc1ccc(CN2CC(C(=O)N3CCN(S(=O)(=O)c4ccccc4)CC3)CC2=O)cc1 (stereo unspecified) 0.0419%
O=C(Nc1ccc(NC(=O)c2ccc3c(c2)OCO3)cc1)c1cccc(Cl)c1 -0.441%
CN(CC(=O)NC1CCN(Cc2ccccc2)CC1)S(=O)(=O)c1ccc(Cl)s1 -7.49%
Cc1ccc(S(=O)(=O)N(CC(=O)Nc2cccc([N+](=O)[O-])c2)Cc2ccc(Cl)cc2)cc1 -0.0248%
COc1ccc(CNC(=O)c2cc(=O)c3c(C)cc(C)cc3o2)cc1 1.79%
CCC(C)N(C)C1CCN(C(=S)Nc2ccc(OC)cc2)CC1 (stereo unspecified) 3.73%
Cc1cccc(NS(=O)(=O)c2ccc(C)c(C(=O)NCC(c3ccccc3)N(C)C)c2)c1 (stereo unspecified) -5.65%
CC(=O)Nc1cccc(Nc2nc(-c3cccs3)nc3ccccc23)c1 0.667%
O=C(Nc1ccc2c(c1)OCCO2)c1ccoc1 29.1%
c1csc(-c2nnc(COc3ccc4c(c3)OCO4)o2)c1 27.6%
O=C(CSc1nnc(N2CCOCC2)n1-c1cccc(F)c1)N1CCN(c2ccccn2)CC1 -4.32%
CCOC(=O)C1=C(COC(=O)[C@H](C)NS(=O)(=O)c2ccccc2F)NC(=O)NC1C (stereo partly specified) -0.719%
COc1ccc(COCC(O)CN2CCC(C(N)=O)CC2)cc1 (stereo unspecified) 0.393%
COC(=O)Cc1[nH]n(-c2nc3ccccc3s2)c(=O)c1C(C)=Nc1ccc(OC)cc1 -16%
COc1ccc(NS(=O)(=O)c2cc(C(=O)Nc3ccccc3C(=O)O)ccc2C)cc1 -35.8%
CCOC(=O)c1c(C)[nH]c(C(=O)OCC(=O)c2ccc(OC)cc2OC)c1C -10.1%
O=C(O)c1ccc(N=NN2CCOCC2)cc1 -1.35%
CC(C)CN(Cc1c(O)ccc2c(=O)c(-c3ccccc3)coc12)CC(C)C -1.85%
CCc1cc(C(N)=O)c(NC(=O)c2ccc(OC)cc2)s1 23.6%
Cc1cc(C)c(S(=O)(=O)N2CCC(C(=O)OCc3c(C)noc3C)CC2)c(C)c1 -2.63%
COc1ccc([C@H]2CC(=O)C=C(/C=C/c3ccccc3)C2)cc1 29.5%
O=C(COC(=O)c1ccncc1)c1ccccc1 7.21%
CN(C(=O)COc1ncnc2c1cnn2-c1ccccc1)C1CCCCC1 -0.359%
Cc1[nH]c2ccccc2c1C(=O)C(C)Sc1nnc(C2CC2)o1 (stereo unspecified) -0.654%
Cc1ccc(C(=O)c2c(NC(=O)c3ccccc3)sc(C)c2C)cc1 0.539%
N#CC(=C1SC=CS1)c1nc(-c2ccccc2)cs1 18.5%
S=C(NNC(=S)NC1CC2C=CC1C2)NC1CC2C=CC1C2 (stereo unspecified) -3.31%
O=C(NCC1CCCO1)c1ccc(S(=O)(=O)Nc2ccc(F)cc2)cc1 (stereo unspecified) 2.02%
COc1ccc(CNC(=O)COC(=O)c2ccc(C)c(S(=O)(=O)N3CCOCC3)c2)cc1OC -1.27%
CCN(CC(=O)Nc1ccc(OC)cc1)C(=O)c1ccc(=O)n(Cc2ccccc2)n1 -0.115%
O=C(COc1cccc(-n2cnnn2)c1)NCCC1=CCCCC1 -1.1%
Cc1cnc(CN(C)C(=O)C2CCC(=O)N(CCc3cccc(F)c3)C2)[nH]1 (stereo unspecified) -4.93%
Cc1c(CCC(=O)O)c(=O)oc2cc3occ(-c4ccccc4)c3cc12 -1.45%
COc1ccc(/C(C)=N/NC(=O)c2ccc3nc[nH]c3c2)cc1 -2.23%
CCN(CC(=O)Nc1cc(Cl)ccc1C)C(=O)CSCc1ccccc1 -2.25%
COc1cc(C(=O)N2C(=O)c3cccc(N)c3C2=O)cc(OC)c1OC -0.143%
CC(=O)Nc1ccc(NC(=O)C(NS(=O)(=O)c2ccc3c(c2)OCCO3)C(C)C)cc1 (stereo unspecified) -1.18%

Potency, active:
COc1ccc(NC(=S)N2N=CCC2c2ccccc2)cc1 (stereo unspecified) 1410 nM
O=C(Nc1nnc(C2CC2)s1)c1ccccn1 1120 nM
CC(C)(C)NC(=O)Cn1nnc(-c2ccccc2Cl)n1 3980 nM
COc1cccc(C(=O)Nc2cc3c(cc2Br)OCCCO3)c1 2820 nM
C=CCNc1cnn(-c2ccc(C)cc2)c(=O)c1Cl 2820 nM
c1ccc(-c2noc(-c3cccs3)n2)nc1 398 nM
CN1CCN(c2ccc(NC(=O)c3ccccc3)cc2)CC1 2510 nM
N#Cc1nc(Cc2ccccc2)oc1NCCc1ccccc1 3160 nM
Cc1ccc(Nc2nc(N)nc(CSc3nnc(C)s3)n2)cc1 2510 nM
CCCNC(=O)c1c(Cl)cnn1-c1ccc(C)cc1 2510 nM
Cc1ccc(-n2c(SCC(=O)N3CCC(C(=O)O)CC3)nc3ccccc3c2=O)cc1C 3550 nM
COc1ccc(C2=Nc3cc(C)ccc3OC2)cc1 891 nM
CSc1ccccc1OCc1cc(C(=O)N2C[C@H]3CC[C@H]2C3)no1 2820 nM
Cc1noc(C)c1/C=N/Nc1ccc2ccccc2n1 2820 nM
COC(=O)/C(=C1\Oc2ccc(C(C)(C)C)cc2S1)C(F)(F)F 3550 nM
O=C(O)C1CCN(C(=O)OCc2ccccc2)CC1 2000 nM
